Among all 300,000 compounds or so, about 37,000 (12%) were called active. No stated cut-off is given here; in the data, active means max response mostly above about 13% (no sharp cut-off); inactive means mostly below about 14%. For the sample, actives were picked, then their nearest neighbours and some compounds at random.
Experiment: Cycloheximide Counterscreen for Small Molecule Inhibitors of Shiga Toxin; further: read at 38.3 µM for the half of the compounds with a filed dose; 0% is about no effect
Settings: cell reporter, cycloheximide protein synthesis inhibition counterscreen; stronger effect = higher value

SMILES	max response
Cc1ccc(SCCN2C(=O)NC(C)(C)C2=O)cc1	-0.406% (inactive)
CC(C)c1ccc(Nc2nnc(SCC(=O)c3nnc(-c4ccccc4)o3)s2)cc1	23.6% (active)
CS(=O)(=O)c1ccc2nnn(OCC(=O)Nc3cccc(C#N)c3)c2c1	-3.01% (inactive)
Cc1cc(=O)oc2c1ccc1ccccc12	0.801% (inactive)
COc1ccc(S(=O)(=O)N2CCN(C(=O)N(C)C)C2C)cc1 (stereo unspecified)	-6.24% (inactive)
O=C(Nc1ccccc1N1CCN(C(=O)c2ccccc2)CC1)c1ccc2c(c1)OCO2	-1.45% (inactive)
C/C(=N\NC(=O)c1cc(-c2ccc(O)cc2)nc2ccccc12)c1cccnc1	17% (inactive)
COc1ccc(NC(=O)CN2C(=O)COc3ccc(S(=O)(=O)N4CCOCC4)cc32)cc1	-5.3% (inactive)
Cc1noc(C)c1-c1ccc2ncnc(NCc3ccc4[nH]ccc4c3)c2c1	56.1% (active)
CC(CO)NCC12CC3CC(CC(C3)C1)C2 (stereo unspecified)	-1.89% (inactive)
CNC(=O)c1csc(Cc2c(Cl)sc3ccc(Cl)cc23)n1	-2.08% (inactive)
COc1cccc(NC(=O)Cc2ccc(C)cc2)c1	27.5% (active)
COc1ccccc1OCc1nnc(SCC(N)=O)n1-c1ccccc1	7.05% (inactive)
C=CCn1c(CSc2nc3ccccc3s2)nnc1SCC(=O)NCc1ccco1	0.347% (inactive)
Cc1nn(Cc2ccc(Cl)c(Cl)c2)c(C)c1NC(=O)c1cc(C2CC2)on1	-1.12% (inactive)
CCNC(=O)CCc1nc(-c2ccc(C)cc2)no1	18.6% (active)
CCCCN1C(=O)/C(=C2/Sc3ccc(Cl)cc3N2CC)SC1=S	-0.782% (inactive)
Cc1ccc(Cn2ncc3c4sc(C)cc4n(C)c3c2=O)c(C)c1	5.87% (inactive)
CCCCC1(C(=O)OCC)NC(c2ccc(O)cc2)C2C(=O)N(c3ccccc3)C(=O)C21 (stereo unspecified)	-1.77% (inactive)
CCN(CC)S(=O)(=O)c1ccc(C)c(NC(=O)COc2ccc(Br)cc2Cl)c1	-3.99% (inactive)
CC(C)c1ccc(S(=O)(=O)N2CCC3(CC2)OCCO3)cc1	-1.14% (inactive)
COc1cc(C(=O)NCc2ccncc2)cc(Br)c1OCc1ccccc1	-7.17% (inactive)
O=[N+]([O-])c1ccc(N/N=C/c2ccccc2)cc1	34.7% (active)
CN(CC(=O)NCCN1CCOCC1)S(=O)(=O)c1ccc(F)cc1	-1.49% (inactive)

SMILES	max response
COc1ccc(C(=O)COC(=O)c2nn(C)c(=O)c3ccccc23)c(OC)c1	4.36% (inactive)
N#CCC(=O)N/N=C/c1ccc(SCC(=O)Nc2ccccc2)o1	2.34% (inactive)
NC(=O)c1ccc(NC(=O)COC(=O)C(Cc2ccccc2)NC(=O)c2ccccc2)cc1 (stereo unspecified)	-2.16% (inactive)
COc1ccc(C)cc1NC(=O)c1ccc(-c2ccc(C(C)=O)cc2)o1	16% (inactive)
COc1ccc(CCNc2nc(-c3cccc(NC(C)=O)c3)cs2)cc1OC	10.5% (inactive)
Cc1cc(C(=O)NCCc2ccc(Cl)cc2)n(-c2ccccc2)n1	-0.868% (inactive)
Cc1cccc(N2C(=O)CC(SC(N)=Nc3ccccc3)C2=O)c1 (stereo unspecified)	6.82% (inactive)
COc1ccc(CCNC(=O)CCc2cn(C)c3ccccc23)c(OC)c1	0.538% (inactive)
CCN(CC)S(=O)(=O)c1cccc(C(=O)Nc2ccccc2)c1	17.1% (active)
Cc1ccc2oc(=O)c3cnn(CC(=O)N4CCCCCC4)c3c2c1	-10.3% (inactive)
Cc1cc(CNCc2c(C(=O)N(C)Cc3ccccc3)nc3ccccn23)nn1C	1.54% (inactive)
COc1ccc(C(=O)NC(=S)Nc2ccc(Cl)cn2)cc1OC	-1.11% (inactive)
c1ccc(-c2ccc(OCCN3CCOCC3)cc2)cc1	47.6% (active)
CCc1nonc1NC(=O)c1oc2ccc(Cl)cc2c1C	-1.57% (inactive)
Cc1cccc2[nH]c(CN(C)C(=O)C3CCC(=O)N(CCc4ccccc4)C3)nc12 (stereo unspecified)	-2.09% (inactive)
O=C(Nc1cccnc1)c1cc2cc(Br)ccc2oc1=O	-1.47% (inactive)
Cc1cc2c(cc1C)[n+](C)cn2CC(O)COCC1CC=CCC1 (stereo unspecified)	-1.8% (inactive)
CCN1CCC2(CC1)N=C(c1ccc(F)cc1)C(=S)N2C(=O)c1ccc(C)cc1	-0.381% (inactive)
COc1ccc(-c2oc(/N=C/N3CCCC3)c(C#N)c2-c2ccc(OC)cc2)cc1	-5.61% (inactive)
FC(F)(F)c1cccc(NC(=S)Nc2cccc(Cl)c2)c1	-2.33% (inactive)
CCOc1c(OC)cccc1C(=O)NCC1(c2ccccc2)CCCC1	-2.45% (inactive)
CC1=C(C)CC(C(=O)NNC(=O)c2ccccc2O)C(C(=O)O)C1 (stereo unspecified)	15.2% (active)
COC(=O)c1nc2n(n1)C(c1ccc([N+](=O)[O-])cc1)C(C(=O)Nc1ccc(Cl)cc1)=C(C)N2 (stereo unspecified)	-2.4% (inactive)
Cc1ccnc(NC(=O)CCCOc2ccccc2)c1	9.11% (inactive)

SMILES	max response
O=C(CCc1nnc2ccc(NCc3ccccc3Cl)nn12)NCC1CCN(C2CCCC2)C1 (stereo unspecified)	-4.64% (inactive)
COc1ccc(-c2cc(C(=O)NCCCn3ccnc3)no2)cc1	19.9% (active)
CC(=O)Nc1cccc(Nc2nc(-c3cccs3)nc3ccccc23)c1	13.3% (inactive)
Cc1ccccc1C(OCCN(C)C)C1CCCCC1 (stereo unspecified)	-3.58% (inactive)
COCc1c(N)c(C)nc(Cl)c1C#N	14% (active)
COc1ccc(/C=C(/NC(=O)c2ccc(C)cc2)c2nc3ccccc3[nH]2)cc1OC	-2.64% (inactive)
O=C1C[C@@H](c2ccc3ccccc3c2)N1S(=O)(=O)c1ccccc1[N+](=O)[O-]	-1.77% (inactive)
Cn1c(N)c(C(=O)COC(=O)C23CC4CC(CC(C4)C2)C3)c(=O)n(C)c1=O	-2.04% (inactive)
CC1(C)c2[nH]c3ccccc3c2C[C@H]2C(=O)N(N)CC(=O)N21	-5.11% (inactive)
CC(C)OC(=O)CN1C(=O)c2ccccc2C1=O	0.757% (inactive)
CN(C)c1ccc(Nc2c3c4c(cccc4n(C)c2=O)C(=O)c2ccccc2-3)cc1	3.88% (inactive)
O=C1C(C=NCC2CCCO2)=C(O)c2ccccc21 (stereo unspecified)	32.1% (active)
Cc1ccccc1N1CCN(Cc2nc(Cc3ccccc3F)no2)CC1	-1.36% (inactive)
O=C(NCC1CCC(C(=O)O)CC1)OCc1ccccc1 (stereo unspecified)	-2.25% (inactive)
COc1ccc(/C=C/C(=O)NC(=S)N2CCCC(C(N)=O)C2)cc1 (stereo unspecified)	12.7% (inactive)
COc1cc(/C=N/Nc2ccc(C)cc2)cc(Br)c1O	7.52% (inactive)
COc1ccccc1C(=O)COC(=O)CNS(=O)(=O)c1ccc(NC(C)=O)cc1	3.07% (inactive)
CC(=O)N1c2ccc(S(=O)(=O)N3CCC(C(=O)NC4CCCCC4C)CC3)cc2CC1C (stereo unspecified)	4.46% (inactive)
CC(CN1CCC(n2nccc2NC(=O)C2CCCC2)CC1)c1ccccc1 (stereo unspecified)	-1.46% (inactive)
CCCc1nc2ccccc2c(=O)n1/N=C/c1ccc(O)c(O)c1	-1.03% (inactive)
O=C1c2ccccc2C(=O)C1c1ccccc1	6.52% (active)
C=CCNC(=S)NNC(=O)COc1c(Cl)cc(Cl)cc1Cl	-3.49% (inactive)
O=C(CN1CCN(C(=S)NC2CCCC2)CC1)Nc1ccc(Oc2ccccc2)cc1	-0.686% (inactive)
CCCc1nnc(SCC(=O)Nc2ccc(C(=O)OCC)cc2)o1	3.14% (inactive)

SMILES	max response
CSc1ccccc1-c1nnc(-c2ccc(Cl)cc2)o1	29% (active)
Cc1ccc(S(=O)(=O)NCCC(=O)Nc2ccc(C)c(Cl)c2)cc1C	-4.03% (inactive)
COc1ccc(-c2cc(C3CCN(c4ncccc4[N+](=O)[O-])CC3)[nH]n2)cc1	-2.37% (inactive)
Cc1cc(OC(=O)c2c(Cl)cccc2Cl)nc(C)n1	-0.567% (inactive)
CCNC(=O)NC(=O)C(C)OC(=O)c1cc(S(=O)(=O)N2CCCCCC2)ccc1OC (stereo unspecified)	15.1% (inactive)
COc1ccc(C(C(O)C(=O)c2c[nH]c3ccccc23)N2CCN(c3ccccc3)CC2)cc1 (stereo unspecified)	11.6% (active)
CSc1ccc(CN2C(=O)NC3(CCCCCC3)C2=O)cc1	-3.95% (inactive)
COc1ccc(Cn2c(-c3ccc(Cl)cc3)c[n+]3ccccc23)cc1	50.5% (active)
COc1ccc(N(Cc2ccccc2)S(=O)(=O)c2cccc(C(=O)O)c2)cc1	-3.66% (inactive)
CCOC(=O)CNc1nc2ccccc2n2c(C)nnc12	7.6% (inactive)
CC(C(=O)NC1CCS(=O)(=O)C1)N1C(=O)/C(=C/c2ccc(Cl)cc2)SC1=S (stereo unspecified)	16.6% (inactive)
Cc1c(NC(=O)c2cc(-c3ccc(Br)cc3)on2)c(=O)n(-c2ccccc2)n1C	-1.9% (inactive)
O=C(Nc1ccccc1)Nc1nnc(COc2ccccc2F)s1	0.805% (inactive)
Cc1ccc(C2(C(F)(F)F)N=C3Sc4cc(C)cc(C)c4N3C(=O)N2)cc1 (stereo unspecified)	18.6% (active)
O=C(CCC(=O)c1cccs1)NC1CCCCCC1	21.2% (active)
CCCS(=O)(=O)Nc1ccc(-c2cn3c(n2)SCC3)cc1	1.28% (inactive)
CCN(C(=O)CSc1ncn[nH]1)c1cccc2ccccc12	4.43% (inactive)
COc1ccc(/C=C/C(=O)Nc2ccc(C)cc2)cc1S(=O)(=O)N1CCOCC1	10.5% (inactive)
O=C(Cc1ccccc1)Nc1c(C(=O)N2CCCCCC2)cnn1-c1ccccc1	-1.98% (inactive)
O=C(NCCc1ccccc1)C(=O)NCC1OCCN1S(=O)(=O)c1cccs1 (stereo unspecified)	8.94% (active)
O=C(CCCC(=O)N1CCN(c2cccc(Cl)c2)CC1)c1ccccc1	19.7% (active)
Cc1cccn2c(=O)c3cc(C(=O)NCC4CCCO4)c(=N)n(Cc4ccc(F)cc4)c3nc12 (stereo unspecified)	-1.9% (inactive)
CCOc1ccc(CN2CCN(Cc3c[nH]c4ccccc34)CC2)cc1	-0.16% (inactive)
CC(=O)N1CCN(c2ccccc2NC(=S)NC(=O)c2cc3ccccc3o2)CC1	-8.35% (inactive)
